Measurements: the supplement of paper PMC11732987, “Enantioselective OTUD7B fragment discovery through chemoproteomics screening and high-throughput optimisation” (Communications Chemistry, 2025)

Columns and labels:
Assay in all cases: log2 ratio of Biotin-Ahx-Ub-VS probe labelling (fragment/DMSO); higher = less target engagement (more negative = stronger competition), active = hit call of the paper (q ≤ 0.05, log2 ratio ≤ -1)
Settings in all cases: compound concentration: 200 uM; treatment time: 3 h
ALG13 = target: T1, ALG13 (UniProt Q9NP73)
T1 sequence (whole entry): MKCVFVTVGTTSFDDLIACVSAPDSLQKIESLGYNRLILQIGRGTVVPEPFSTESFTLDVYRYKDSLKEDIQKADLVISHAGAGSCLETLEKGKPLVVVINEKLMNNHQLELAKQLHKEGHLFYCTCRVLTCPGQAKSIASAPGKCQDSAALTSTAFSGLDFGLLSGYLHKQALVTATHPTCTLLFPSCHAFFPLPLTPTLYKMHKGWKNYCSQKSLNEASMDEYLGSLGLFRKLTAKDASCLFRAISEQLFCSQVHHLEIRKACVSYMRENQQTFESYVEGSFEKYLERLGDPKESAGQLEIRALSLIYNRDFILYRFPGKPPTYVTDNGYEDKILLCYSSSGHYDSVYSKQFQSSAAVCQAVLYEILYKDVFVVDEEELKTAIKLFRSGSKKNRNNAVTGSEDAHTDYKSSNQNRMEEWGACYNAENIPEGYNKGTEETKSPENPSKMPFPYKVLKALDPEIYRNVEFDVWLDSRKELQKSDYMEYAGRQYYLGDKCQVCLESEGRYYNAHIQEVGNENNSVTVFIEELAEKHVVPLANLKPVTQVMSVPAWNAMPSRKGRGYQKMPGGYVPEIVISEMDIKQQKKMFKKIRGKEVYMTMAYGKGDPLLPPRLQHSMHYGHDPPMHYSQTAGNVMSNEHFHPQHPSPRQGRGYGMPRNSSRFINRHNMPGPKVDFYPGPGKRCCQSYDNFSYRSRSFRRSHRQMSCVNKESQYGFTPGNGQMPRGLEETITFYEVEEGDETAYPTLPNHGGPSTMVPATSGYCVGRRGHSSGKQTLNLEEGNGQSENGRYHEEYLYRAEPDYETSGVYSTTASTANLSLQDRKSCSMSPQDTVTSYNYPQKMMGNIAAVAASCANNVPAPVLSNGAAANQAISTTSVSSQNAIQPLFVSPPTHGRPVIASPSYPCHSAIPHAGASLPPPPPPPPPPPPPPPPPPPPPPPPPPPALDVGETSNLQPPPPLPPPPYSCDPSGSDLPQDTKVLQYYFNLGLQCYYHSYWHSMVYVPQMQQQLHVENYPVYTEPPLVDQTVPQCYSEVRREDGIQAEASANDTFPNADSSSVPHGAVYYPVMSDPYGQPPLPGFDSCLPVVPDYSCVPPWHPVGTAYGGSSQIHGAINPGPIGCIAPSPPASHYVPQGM
In short: (§1)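 Labelling with Biotin-Ahx-Ub-VS (0.5 µM final, 1 h) followed a 3 h triplicate treatment of HEK293T lysate (495 µg per sample, Tris/CHAPS/IGEPAL buffer with protease inhibitors) with fragment at 200 µM or vehicle. Labelled DUBs were NeutrAvidin-enriched, digested with LysC and trypsin, and run by diaPASEF LC-MS/MS. The values, average log2 fragment/vehicle ratios by unpaired t-test, come from global-median-normalised Spectronaut label-free quantities. Proteins with ≥2 unique peptides were used.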

ATXN3 = ATXN3 (UniProt P54252)
In short: as §1

BAP1 = target: T2, BAP1 (UniProt Q92560)
T2 sequence (whole entry): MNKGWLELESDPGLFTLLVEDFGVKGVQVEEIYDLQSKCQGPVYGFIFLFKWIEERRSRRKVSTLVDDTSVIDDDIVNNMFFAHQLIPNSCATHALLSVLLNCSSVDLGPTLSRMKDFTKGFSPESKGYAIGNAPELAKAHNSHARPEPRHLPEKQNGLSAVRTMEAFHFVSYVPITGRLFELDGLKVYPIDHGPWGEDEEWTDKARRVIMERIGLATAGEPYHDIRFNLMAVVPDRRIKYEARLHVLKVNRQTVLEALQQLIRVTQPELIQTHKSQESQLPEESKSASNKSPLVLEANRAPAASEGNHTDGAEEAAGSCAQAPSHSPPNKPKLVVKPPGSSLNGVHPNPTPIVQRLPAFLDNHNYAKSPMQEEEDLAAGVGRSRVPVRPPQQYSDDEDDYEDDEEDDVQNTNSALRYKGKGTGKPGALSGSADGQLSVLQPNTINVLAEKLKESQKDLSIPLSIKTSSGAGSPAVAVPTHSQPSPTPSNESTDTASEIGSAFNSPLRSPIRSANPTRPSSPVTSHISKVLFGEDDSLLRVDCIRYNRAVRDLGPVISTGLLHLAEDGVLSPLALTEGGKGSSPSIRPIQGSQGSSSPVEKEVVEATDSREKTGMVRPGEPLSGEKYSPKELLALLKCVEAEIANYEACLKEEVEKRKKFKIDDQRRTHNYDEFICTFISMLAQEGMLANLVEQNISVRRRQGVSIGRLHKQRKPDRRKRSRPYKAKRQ
In short: as §1

EIF3F = EIF3F (UniProt O00303)
In short: as §1

EIF3H = EIF3H (UniProt O15372)
In short: as §1

FAM105A = target: T3, FAM105A (UniProt Q9NUU6)
T3 sequence (whole entry): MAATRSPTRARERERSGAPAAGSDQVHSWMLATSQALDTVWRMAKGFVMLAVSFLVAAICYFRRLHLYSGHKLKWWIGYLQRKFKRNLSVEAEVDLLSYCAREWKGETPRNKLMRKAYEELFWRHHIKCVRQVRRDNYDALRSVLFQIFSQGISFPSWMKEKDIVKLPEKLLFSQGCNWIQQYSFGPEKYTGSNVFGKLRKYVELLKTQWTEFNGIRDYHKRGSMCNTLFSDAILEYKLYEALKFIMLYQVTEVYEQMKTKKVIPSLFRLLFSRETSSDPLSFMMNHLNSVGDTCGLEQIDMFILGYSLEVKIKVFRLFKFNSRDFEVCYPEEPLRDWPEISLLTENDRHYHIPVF
In short: as §1

OTUB1 = OTUB1 (UniProt Q96FW1)
In short: as §1

OTUD4 = target: T4, OTUD4 (UniProt Q01804)
T4 sequence (whole entry): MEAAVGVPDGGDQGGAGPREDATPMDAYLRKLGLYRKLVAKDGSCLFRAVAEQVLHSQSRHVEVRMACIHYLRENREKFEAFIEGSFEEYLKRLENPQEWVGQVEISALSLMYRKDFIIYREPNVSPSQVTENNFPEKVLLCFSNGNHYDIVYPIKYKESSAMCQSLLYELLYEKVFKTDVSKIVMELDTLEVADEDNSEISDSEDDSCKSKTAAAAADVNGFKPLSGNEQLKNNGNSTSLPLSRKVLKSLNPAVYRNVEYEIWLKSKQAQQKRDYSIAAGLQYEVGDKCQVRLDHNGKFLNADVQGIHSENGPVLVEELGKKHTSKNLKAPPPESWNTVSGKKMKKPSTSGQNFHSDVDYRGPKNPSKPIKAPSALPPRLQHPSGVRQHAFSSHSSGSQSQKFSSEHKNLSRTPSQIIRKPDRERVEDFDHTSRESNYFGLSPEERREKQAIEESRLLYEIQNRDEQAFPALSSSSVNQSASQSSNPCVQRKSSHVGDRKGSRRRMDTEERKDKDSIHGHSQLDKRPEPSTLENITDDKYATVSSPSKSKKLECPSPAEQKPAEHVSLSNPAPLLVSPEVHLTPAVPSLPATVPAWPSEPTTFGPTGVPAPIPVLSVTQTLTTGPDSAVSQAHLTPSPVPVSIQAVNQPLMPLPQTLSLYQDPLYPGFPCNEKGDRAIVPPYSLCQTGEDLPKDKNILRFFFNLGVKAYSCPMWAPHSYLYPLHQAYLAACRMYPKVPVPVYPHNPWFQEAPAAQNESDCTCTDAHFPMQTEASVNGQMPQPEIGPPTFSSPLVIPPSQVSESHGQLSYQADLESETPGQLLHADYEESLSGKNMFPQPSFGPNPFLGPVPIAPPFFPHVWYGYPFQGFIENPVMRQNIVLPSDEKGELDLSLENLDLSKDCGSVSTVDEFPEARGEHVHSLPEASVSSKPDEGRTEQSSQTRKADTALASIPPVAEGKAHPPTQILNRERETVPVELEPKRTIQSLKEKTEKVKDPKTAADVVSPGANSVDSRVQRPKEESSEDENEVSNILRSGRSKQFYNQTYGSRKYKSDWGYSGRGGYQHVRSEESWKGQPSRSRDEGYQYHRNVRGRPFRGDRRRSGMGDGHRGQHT
In short: as §1

OTUD5 = target: T5, OTUD5 (UniProt Q96G74)
T5 sequence (whole entry): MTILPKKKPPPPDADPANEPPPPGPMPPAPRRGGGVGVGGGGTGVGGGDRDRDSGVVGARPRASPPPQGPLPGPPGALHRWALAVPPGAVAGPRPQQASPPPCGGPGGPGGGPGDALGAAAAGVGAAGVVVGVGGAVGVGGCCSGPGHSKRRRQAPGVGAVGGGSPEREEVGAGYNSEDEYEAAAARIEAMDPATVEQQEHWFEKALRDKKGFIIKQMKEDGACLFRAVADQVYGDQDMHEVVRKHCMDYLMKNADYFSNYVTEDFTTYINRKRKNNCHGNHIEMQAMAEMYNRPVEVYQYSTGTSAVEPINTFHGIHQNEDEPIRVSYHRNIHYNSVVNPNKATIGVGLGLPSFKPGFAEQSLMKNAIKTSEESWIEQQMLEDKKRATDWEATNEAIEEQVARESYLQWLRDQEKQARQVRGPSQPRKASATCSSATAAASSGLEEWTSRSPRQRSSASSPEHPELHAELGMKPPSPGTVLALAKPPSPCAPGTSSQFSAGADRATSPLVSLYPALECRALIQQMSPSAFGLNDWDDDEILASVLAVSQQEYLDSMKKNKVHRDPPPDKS
In short: as §1

Measured: log2 ratio of Biotin-Ahx-Ub-VS probe labelling

Sequence of OTUB1 (Q96FW1 whole entry): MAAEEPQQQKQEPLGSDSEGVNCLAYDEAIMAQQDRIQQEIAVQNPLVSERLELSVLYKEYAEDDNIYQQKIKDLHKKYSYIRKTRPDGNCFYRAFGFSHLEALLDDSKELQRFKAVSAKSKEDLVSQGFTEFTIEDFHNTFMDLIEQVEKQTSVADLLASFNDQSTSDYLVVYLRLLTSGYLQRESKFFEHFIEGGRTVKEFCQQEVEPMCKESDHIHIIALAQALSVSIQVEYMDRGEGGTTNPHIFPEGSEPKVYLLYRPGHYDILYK
Sequence of EIF3H (O15372 whole entry): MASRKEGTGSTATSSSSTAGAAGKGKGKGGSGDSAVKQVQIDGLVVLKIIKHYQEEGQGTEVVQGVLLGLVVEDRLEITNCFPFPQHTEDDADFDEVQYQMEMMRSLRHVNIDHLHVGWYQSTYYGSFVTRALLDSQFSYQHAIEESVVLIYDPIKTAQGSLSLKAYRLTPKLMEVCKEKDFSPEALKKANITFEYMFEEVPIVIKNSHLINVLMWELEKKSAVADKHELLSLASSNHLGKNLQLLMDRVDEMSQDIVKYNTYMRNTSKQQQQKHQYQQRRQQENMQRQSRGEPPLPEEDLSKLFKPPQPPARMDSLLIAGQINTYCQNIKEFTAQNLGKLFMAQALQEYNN
Sequence of EIF3F (O00303 whole entry): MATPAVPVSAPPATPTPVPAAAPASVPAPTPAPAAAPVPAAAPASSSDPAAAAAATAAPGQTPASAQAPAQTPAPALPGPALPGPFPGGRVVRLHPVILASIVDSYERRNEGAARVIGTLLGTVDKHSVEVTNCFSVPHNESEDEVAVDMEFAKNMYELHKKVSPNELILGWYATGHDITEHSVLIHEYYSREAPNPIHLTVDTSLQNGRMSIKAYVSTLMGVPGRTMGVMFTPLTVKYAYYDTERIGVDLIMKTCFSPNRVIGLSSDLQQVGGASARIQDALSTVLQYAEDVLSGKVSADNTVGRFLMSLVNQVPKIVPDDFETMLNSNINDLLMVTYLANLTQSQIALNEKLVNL
Sequence of ATXN3 (P54252 whole entry): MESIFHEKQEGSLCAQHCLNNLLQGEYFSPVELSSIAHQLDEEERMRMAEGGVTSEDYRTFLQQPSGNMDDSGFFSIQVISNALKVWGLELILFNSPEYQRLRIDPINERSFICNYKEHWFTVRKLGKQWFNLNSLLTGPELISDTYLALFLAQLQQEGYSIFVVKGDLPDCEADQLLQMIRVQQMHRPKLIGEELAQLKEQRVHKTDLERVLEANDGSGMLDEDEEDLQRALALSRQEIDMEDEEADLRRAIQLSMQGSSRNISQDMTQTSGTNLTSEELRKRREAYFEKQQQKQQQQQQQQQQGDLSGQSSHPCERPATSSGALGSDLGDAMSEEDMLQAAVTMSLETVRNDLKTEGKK

Cn1cc(CN(Cc2ccc(Cl)cc2)C(=O)CCl)cn1
inactive: ALG13 -0.382 | ATXN3 -0.833 | BAP1 -0.944 | EIF3F -0.0957 | EIF3H 0.132 | FAM105A -0.189 | OTUB1 -0.095 | OTUD4 0.0527 | OTUD5 -0.592
